# High-throughput results: PubChem, several laboratories
# TRPM1 prom inh: inhibitors of MITF-driven TRPM1 promoter in melanoma cells | SK-MEL-5 TRPM1 promoter luciferase, 24 h | inhibition, % at 12.5 µM | actives 0.83% (n = 330,000);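 active = mean inhibition across replicates of 60% or more, whatever share of single replicates reaches that level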
# EWS-Fli block: blocks EWS/Fli oncoprotein-driven transcription; A673 NR0B1-luciferase reporter, viability-normalised; inhibition, % at 12.6 µM; actives 0.67% (n = 350,000);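 active = mean inhibition of at least 50% after viability correction, with every replicate also passing that limit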;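 note: firefly luciferase signal divided by Alamar Blue viability fluorescence both relative to DMSO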
# PAX8 inh HTS: inhibitors of PAX8 transcriptional activity in RMG-I cells. RMG-I TPO-luciferase reporter, SteadyGlo, 24 h. inhibition, % at 12.6 µM. actives 1.2% (n = 360,000);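 active = mean replicate inhibition at least 60% with every replicate also reaching 60%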;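 note: luciferase light reporting Pax8 driven TPO promoter activity; plate controls were median of neutral control wells for no effect and mitoxantrone controls for full effect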
# Shn3 inh set2: reduces Shn3 3'UTR luciferase signal in osteoblasts; Clone20 osteoblast Shn3 3'UTR firefly luciferase, 24 h; inhibition, % at 12.5 µM; actives 0.52% (n = 360,000); AID 588674;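 active = mean inhibition of at least 75% with every replicate also reaching 75%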;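 note: 0% = median of neutral control wells and 100% = pilot-screen positive control compound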
# ABHD5-PLIN5 inh: blocks binding of human ABHD5 to perilipin-5. inhibition, % at 4 µM. Q00G26+Q8WTS1. AID 602281. actives 0.78% (n = 360,000). Split G. princeps luciferase complementation, luminescence, 4 h;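 active = inhibition above the mean inhibition across every tested compound plus 3 SD, cut at about 22% in these data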;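 note: 0% = DMSO only wells and the 100% control is not disclosed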
# Target sequence (Q00G26 whole entry, looked up): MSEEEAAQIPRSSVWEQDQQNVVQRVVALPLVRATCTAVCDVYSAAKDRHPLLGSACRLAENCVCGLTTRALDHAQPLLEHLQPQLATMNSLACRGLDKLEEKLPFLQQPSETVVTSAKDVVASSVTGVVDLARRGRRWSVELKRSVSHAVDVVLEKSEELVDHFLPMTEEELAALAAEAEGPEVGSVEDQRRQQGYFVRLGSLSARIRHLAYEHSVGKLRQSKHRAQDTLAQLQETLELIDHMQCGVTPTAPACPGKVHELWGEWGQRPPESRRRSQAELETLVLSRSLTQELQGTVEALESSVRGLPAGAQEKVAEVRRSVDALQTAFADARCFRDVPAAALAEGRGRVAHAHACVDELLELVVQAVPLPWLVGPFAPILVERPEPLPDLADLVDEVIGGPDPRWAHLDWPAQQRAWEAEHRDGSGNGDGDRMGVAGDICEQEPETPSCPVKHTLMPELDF
# Target sequence (Q8WTS1 whole entry, looked up): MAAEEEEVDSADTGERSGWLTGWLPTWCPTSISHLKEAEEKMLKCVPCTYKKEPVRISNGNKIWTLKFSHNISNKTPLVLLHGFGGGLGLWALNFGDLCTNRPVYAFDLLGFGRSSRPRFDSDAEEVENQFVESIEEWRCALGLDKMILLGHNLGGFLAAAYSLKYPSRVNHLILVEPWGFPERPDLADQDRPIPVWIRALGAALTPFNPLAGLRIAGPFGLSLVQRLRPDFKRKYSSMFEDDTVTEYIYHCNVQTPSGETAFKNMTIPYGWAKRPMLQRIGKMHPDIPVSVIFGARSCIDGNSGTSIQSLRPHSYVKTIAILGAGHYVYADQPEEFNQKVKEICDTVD
# Peg3 prom inh: inhibitors of Peg3 promoter; HeLa PEG-Prom luciferase reporter, luminescence, overnight; inhibition, % at 20 µM; actives 1.7% (n = 360,000);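 active = inhibition of at least 50% at 20 µM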
# Numbers without * were called inactive; x = no result shown. Shown are actives, neighbours in structure and some others; about 3% of the full set was active somewhere.
SMILES,TRPM1 prom inh,EWS-Fli block,PAX8 inh HTS,Shn3 inh set2,ABHD5-PLIN5 inh,Peg3 prom inh
COCC(=O)N1[C@H](CO)[C@H](c2ccc(-c3ccccc3OC)cc2)C12CN(C(C)=O)C2,x,9,-8,x,x,x
N#C[C@H]1[C@@H](c2ccccc2-c2ccccc2)[C@@H](CO)N1c1ncc(-c2ccccc2)s1,x,-6,5,x,x,x
Nc1ccc(S(=O)(=O)Nc2cnc3c(Cl)cccc3n2)cc1,-3,-4,80*,-61,6,2
Cc1cc(C)c2nc3nc(C)c(C)cc3c(N)c2c1,41,43,-2,-6,0,66*
CCS(=O)(=O)N1CC2(CN(C)[C@@H](CO)c3c2c2ccc(OC)cc2n3C)C1,x,-7,x,x,x,x
COCC(=O)N1CC(=O)N2[C@H](C1)[C@@H](c1ccc(-c3ccccc3C)cc1)[C@@H]2CO,x,-5,x,x,x,x
CCCOc1ccc(C(=O)N/N=C/c2c[nH]c3ccc(Br)cc23)cc1,9,3,-13,-14,-1,51*
O=C(c1ccco1)N1CCN(c2cc(=O)n(-c3ccc(Cl)cc3)c(=O)[nH]2)CC1,5,-1,-2,1,13,0
CO[C@@H]1CN(C)C(=O)c2cc(NC(=O)CN(C)C)ccc2OC[C@@H](C)N(Cc2ccccc2F)C[C@H]1C,x,2,x,x,x,x
C[C@@H]1CCCCO[C@H](CN(C)C(=O)CCC(F)(F)F)[C@H](C)CN([C@@H](C)CO)C(=O)c2cc(NS(=O)(=O)c3cn(C)cn3)ccc2O1,x,-4,-7,x,x,x
CC1CCCN(CCCNC(=O)c2ccc3c(c2)N(Cc2cccc(Cl)c2)C(=O)c2ccccc2S3=O)C1 (stereo not given),x,22,38,-11,10,57*
C[C@H]1CN([C@@H](C)CO)C(=O)c2cc(NC(=O)C3CCCCC3)ccc2O[C@@H]1CN(C)S(=O)(=O)c1ccc(Cl)cc1,x,-7,14,x,x,x
Cn1c(NCc2ccccc2)nc2c1c(=O)n(Cc1ccc(Br)cc1)c(=O)n2C,9,x,x,20,-1,51*
O=C(COC(=O)Cc1n[nH]c(=O)c2ccccc12)Nc1ccc(Cl)cc1F,4,1,-13,x,-1,11
O=C(Nc1cccc(Cl)c1)Nc1cc(S(=O)(=O)N2CCCCC2)ccc1Cl,80*,23,75*,78,-1,66*
COc1ccc2nc(C)cc(Nc3ccccc3O)c2c1,-2,-35,-27,21,2,3
COc1ccc(/C=C(\NC(=O)/C=C/c2ccco2)C(=O)NCCc2nc3ccccc3[nH]2)cc1,11,x,14,2,23*,-2
Cc1sc2nc(CN(C(=O)NC3CCCCC3)C3CCCCC3)[nH]c(=O)c2c1C,20,x,x,22,-5,50*
Cn1nnnc1Sc1ncnc2scc(-c3cccc4c3sc3ccccc34)c12,51,11,88*,4,9,98*
Cc1ccc(OCC(=O)c2cc(C)n(Cc3cccs3)c2C)c([N+](=O)[O-])n1,2,53*,13,58,-5,43
Cc1ccc2c(c1)c1c(n2CC(O)CNC(CO)(CO)CO)CCCC1 (stereo not given),-10,-4,0,-14,16,-1
CCC(O)C1CCN(C(=O)c2cc(COc3ccc4ncccc4c3)on2)CC1 (stereo not given),10,14,8,88*,1,5
CCCC(=O)Nc1ccc2c(c1)C(=O)N(C)[C@@H]1CC[C@@H](CC(=O)O)O[C@@H]1CO2,x,-7,-2,x,x,x
Cc1ccccc1C(=O)N/N=C/c1ccc([N+](=O)[O-])s1,94*,x,x,-3,-7,50*
Cc1[nH]nc(-c2ccc(O)cc2O)c1-c1ccc(Cl)cc1,17,x,x,41,4,30
SMILES,TRPM1 prom inh,EWS-Fli block,PAX8 inh HTS,Shn3 inh set2,ABHD5-PLIN5 inh,Peg3 prom inh
CO[C@@H]1CN(C)C(=O)c2cc(NC(=O)NC(C)C)ccc2OC[C@H](C)N(Cc2cncnc2)C[C@@H]1C,x,-2,-6,x,x,x
COc1ccc(CCNC(=O)[C@H](C)N2C(=O)N3CCc4c([nH]c5ccccc45)[C@@]3(C)C2=O)cc1OC,15,6,x,27,2,2
Cc1ccc(S(=O)(=O)Nc2ccc3c(c2)CC(=O)N([C@@H](C)CO)C[C@H](C)[C@@H](CN(C)Cc2ccccc2)O3)cc1,x,-3,11,x,x,x
COc1ccc(NC(=O)Nc2ccc3c(c2)C(=O)N([C@H](C)CO)C[C@H](C)[C@H](CN(C)Cc2ccc(C(F)(F)F)cc2)OCCCC[C@H](C)O3)cc1,x,-3,99*,x,x,x
CC(C)NC(=O)N(C)C[C@@H]1OCCCC[C@@H](C)Oc2ccc(NC(=O)Nc3ccc(C(F)(F)F)cc3)cc2C(=O)N([C@@H](C)CO)C[C@@H]1C,x,-5,3,x,x,x
CN(C)C(=O)C[C@@H]1CC[C@H](NC(=O)NC2CCCC2)[C@@H](CO)O1,x,13,-7,x,x,x
CCCc1cc(=O)oc2cc(C)cc(OCC(=O)Nc3cccnc3)c12,3,x,11,-12,-10,87*
CCN(CC)C(=S)Sc1c(-c2ccccc2)c2cc(Cl)ccc2[nH]c1=O,-2,x,x,87*,10,43
COCC(=O)N1CC[C@@H]2[C@H]1c1cc(-c3cccc(OC)c3)ccc1N(C)[C@H]2CO,x,-13,20,x,x,x
CCOC(=O)C1=C(COC(=O)CCOc2ccc(C)cc2)NC(=O)NC1C (stereo not given),-7,-9,21,7,10,56*
Cc1cc(S(=O)(=O)ON2C(=O)c3ccccc3C2=O)ccc1F,43,14,3,-1,-8,61*
Cc1ccc(S(=O)(=O)NCc2ccc(C(=O)N3CCN(c4ccc([N+](=O)[O-])cc4)CC3)cc2)cc1,52,21,88*,90*,3,18
C[C@H]1CN([C@@H](C)CO)C(=O)Cc2cc(NC(=O)Cc3ccccc3)ccc2O[C@H]1CN(C)CC1CCCCC1,x,2,-6,x,x,x
CCOC(=O)C1=C(Cc2ccc(F)cc2)C(=O)c2ccccc2C1=O,35,x,x,62,47*,47
C[C@H](O)C#Cc1ccc2c(c1)O[C@@H](CN(C)CC1CCOCC1)[C@@H](C)CN([C@H](C)CO)S2(=O)=O,x,-4,-13,x,x,x
N=c1c(S(=O)(=O)c2ccc(Br)cc2)cc2c(=O)n3ccccc3nc2n1Cc1ccco1,6,x,1,2,34*,41
CCOC(=O)c1cccc(NC(=O)/C=C/c2ccc([N+](=O)[O-])cc2)c1,13,60*,7,-10,1,-37
